The record followed here is the supplement of paper PMC13380429.

SMILES strings stand for the structures.

This assay relates to Vero E6 infected with SARS-CoV-2. The experiment in a line: SARS-CoV-2 infection rate relative to infected DMSO; higher = more infection, active = 60 or less. The following applies: 24 h.
On to `CNCc1cc(-c2ccccc2F)n(S(=O)(=O)c2cccnc2)c1` [vonoprazan] (10 µM), for which the SARS-CoV-2 infection rate was 114% (inactive).

As to `c1ccc2c(c1)OC[C@H](CNCCCOc1ccc3c(c1)OCO3)O2` [osemozotan] (10 µM), the SARS-CoV-2 infection rate was 106% (inactive).

Take `C[C@@]1(C(=O)O)NCCc2cc(O)c(O)cc21` [salsolinol-1-carboxylic-acid] (10 µM): the SARS-CoV-2 infection rate was 97.5% (inactive).

For the compound `CCn1cc(C(=O)O)c(=O)c2cc3c(cc21)OCO3` [oxolinic-acid] (10 µM), the SARS-CoV-2 infection rate was 96% (inactive).

For the compound `Cc1ncc([N+](=O)[O-])n1CC(O)CN1CCOCC1` (configuration not stated) [morinidazole] (10 µM), the SARS-CoV-2 infection rate was 111% (inactive).

Regarding `CCCCC[C@H](O)/C=C/[C@H]1[C@H](O)CC(=O)[C@@H]1CCCCCCC(=O)O` [alprostadil] (10 µM), the SARS-CoV-2 infection rate is 90.5% (inactive).

Consider `CCNC(=O)CCC/C=C\C[C@@H]1[C@@H](/C=C/[C@@H](O)CCc2ccccc2)[C@H](O)C[C@@H]1O` [bimatoprost] (10 µM), for which the SARS-CoV-2 infection rate is 103% (inactive).

As to `Oc1ccc2c3c1O[C@H]1c4[nH]c5c(c4C[C@@]4(O)[C@@H](C2)N(CC2CC2)CC[C@]314)C[C@@]1(O)[C@H]2Cc3ccc(O)c4c3[C@@]1(CCN2CC1CC1)[C@H]5O4` [nor-binaltorphimine] (10 µM), the SARS-CoV-2 infection rate is 114% (inactive).

As to `CCCCCCCCCCCCCCCC(=O)OC[C@H](O)[C@H]1OC(=O)C(O)=C1O` [L-ascorbyl-6-palmitate] (10 µM), the SARS-CoV-2 infection rate was 112% (inactive).

Turning to `CNCCN(C)Cc1c[nH]nc1-c1ccc(O[C@H]2C[C@H](OCCC3CCOCC3)C2)cc1` (10 µM), the SARS-CoV-2 infection rate was 108% (inactive).

As for `C=CC(=O)Nc1cc(Nc2nccc(-c3cn(C)c4ccccc34)n2)c(OC)cc1N(C)CCN(C)C` [osimertinib] (10 µM), the SARS-CoV-2 infection rate is 110% (inactive).

In the case of `O=Nc1c(-c2c(O)[nH]c3ccccc23)[nH]c2ccccc12` [indirubin-3-monoxime] (0.833333 µM), the SARS-CoV-2 infection rate is 106% (inactive).

On to `O=C(Nc1cccc(Cl)c1)Nc1ncc(CCNc2ncnc3ccsc23)s1` (10 µM), for which the SARS-CoV-2 infection rate is 80% (inactive).

For the compound `N[C@@H](Cc1c[nH]c2ccc(O)cc12)C(=O)O` [5-hydroxytryptophan] (10 µM), the SARS-CoV-2 infection rate was 104% (inactive).

Consider `O=C1NCCNC1c1cccs1` (configuration not stated) [tenilsetam] (10 µM), for which the SARS-CoV-2 infection rate is 106% (inactive).

As to `O=C(OCCN1CCOCC1)c1cccnc1Nc1cccc(C(F)(F)F)c1` [morniflumate] (10 µM), the SARS-CoV-2 infection rate is 108% (inactive).

Turning to `CC(=O)Nc1ccc(C(=O)Nc2ccccc2N)cc1` [tacedinaline] (0.833333 µM), the SARS-CoV-2 infection rate is 110% (inactive).

Consider `CN1CCN(c2nc3ccccc3nc2Cl)CC1` (10 µM), for which the SARS-CoV-2 infection rate was 102% (inactive).

Take `C[C@@H]1C[C@H]2[C@@H]3C[C@H](F)C4=CC(=O)C=C[C@]4(C)[C@@]3(F)[C@@H](O)C[C@]2(C)[C@@]1(O)C(=O)COC(=O)C(C)(C)C` [flumethasone-pivalate] (10 µM): the SARS-CoV-2 infection rate is 80% (inactive).

`Clc1ccc2c(c1)CCc1cccnc1C2=C1CCNCC1` [desloratadine] (10 µM): the SARS-CoV-2 infection rate was 76% (inactive).

Turning to `CCCCC1=NC2(CCCC2)C(=O)N1Cc1ccc(-c2ccccc2-c2nnn[nH]2)cc1` [irbesartan] (10 µM), the SARS-CoV-2 infection rate was 96.5% (inactive).

On to `O=C(NCCCN1CCC2(CC1)OCc1ccccc12)[C@H]1CCCN1Cc1ccccc1` (10 µM), for which the SARS-CoV-2 infection rate is 63.5% (inactive).

Consider `CCc1ccc(C(=O)C(C)CN2CCCCC2)cc1` (configuration not stated) [eperisone] (10 µM), for which the SARS-CoV-2 infection rate was 80% (inactive).

Take `CC(C(=O)O)c1ccc2c(c1)CC(=O)c1ccccc1S2` (configuration not stated) [zaltoprofen] (10 µM): the SARS-CoV-2 infection rate is 104% (inactive).

Regarding `COc1ccc(C(=O)c2c(C)n(CCN3CCOCC3)c3cc(I)ccc23)cc1` (10 µM), the SARS-CoV-2 infection rate was 102% (inactive).

With `OCCN1CCN(CC/C=C2/c3ccccc3Sc3ccc(Cl)cc32)CC1` [zuclopenthixol] (0.833333 µM), the SARS-CoV-2 infection rate is 110% (inactive).

In the case of `C[N+]1(C)CCC(=C(c2ccccc2)c2ccccc2)CC1` [diphemanil] (10 µM), the SARS-CoV-2 infection rate was 95.5% (inactive).
